Some test systems named below: HCT-15 colon; HT29 colon; SNB-75 CNS; SNB-19 CNS; U251 CNS; PC-3 prostate; SK-MEL-5 melanoma; UACC-62 melanoma; LOX IMVI melanoma; SK-MEL-28 melanoma; SK-MEL-2 melanoma; EKVX NSCLC; SN12C renal; UO-31 renal; TK-10 renal; ACHN renal; CAKI-1 renal; A498 renal; CCRF-CEM leukemia; MOLT-4 leukemia.
Common to all, as to assay: NCI-60 one-dose screen, 48 h (100 = growth as untreated, 0 = no growth, -100 = all killed)
Common to all, as to conditions: 10 µM unless noted

This is part of a sample that, as a whole, favours compounds with a hit. Of some 83,000 tested, about 20% had one in any assay.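 48-hour exposure, single concentration, 96-well plates; percent growth endpoint where 0 means no net growth. Active: below 10.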 A number with no mark means an inactive call. Activity calls are given as the source filed them.

On to `CN1CCN(c2ccc(/C=N/n3cnc4oc(-c5ccccc5)cc4c3=N)cc2)CC1`, for which the growth in the assay with HCT-15 colon is 83.9%; in the assay with HT29 colon, 66.2%; with SNB-75 CNS, 55.3%; in the assay on SNB-19 CNS, 101%; in the assay with U251 CNS it was 100%; in the assay with PC-3 prostate, 63.2%. In addition, the growth in the assay on SK-MEL-5 melanoma is 88.6%; in the assay on UACC-62 melanoma, 93%; in the assay on LOX IMVI melanoma it was 61.3%; in the assay on SK-MEL-28 melanoma, 77.8%; in the assay on SK-MEL-2 melanoma, 103%; in the assay on EKVX NSCLC it was 88.4%. Also, the growth was 66% with SN12C renal; 63.7% with UO-31 renal; 119% with TK-10 renal; 70.1% in the assay with ACHN renal; 72.5% with CAKI-1 renal; 81.4% in the assay on A498 renal. Also, the growth in the assay on CCRF-CEM leukemia is 44.8%; in the assay on MOLT-4 leukemia, 44.4%.

Take `CCCn1cnc2c(c1=N)C(c1ccc(F)cc1)c1sc3c(C)cccc3c1O2` (stereo not given): the growth with HCT-15 colon is 18.5%; in the assay with HT29 colon, 57%; with SNB-75 CNS, -4.36% (active); in the assay with SNB-19 CNS, 22.4%; in the assay on U251 CNS, 24.4%; in the assay on PC-3 prostate it was 33.4%. For the same compound, the growth in the assay with SK-MEL-5 melanoma is 24.8%; in the assay with UACC-62 melanoma, 27.7%; in the assay with LOX IMVI melanoma it was 28.8%; in the assay with SK-MEL-28 melanoma it was 45.1%; with SK-MEL-2 melanoma, 52.8%; in the assay on EKVX NSCLC it was 37.1%. Besides, the growth with SN12C renal was 61.9%; with UO-31 renal, 32.8%; in the assay on TK-10 renal it was 70.9%; in the assay on ACHN renal, 35.5%; in the assay with CAKI-1 renal, 28.6%; with A498 renal, -19.9% (active). Also, the growth with CCRF-CEM leukemia is -3.84% (active); with MOLT-4 leukemia, 40%.

As to `CCNC(=O)N1CCc2cc(OC)c(OCCc3ccc(OC)cc3)cc2C1c1ccc([N+](=O)[O-])cc1C` (stereo not given), the growth in the assay with HCT-15 colon is 7.24% (active); in the assay with HT29 colon it was 4.69% (active); with SNB-75 CNS it was 21%; with SNB-19 CNS, 28.4%; in the assay on U251 CNS, 16.4%; with PC-3 prostate, 23.4%. Moreover, the growth is 0.509% (active) with SK-MEL-5 melanoma; 30.4% in the assay with UACC-62 melanoma; 7.24% (active) in the assay on LOX IMVI melanoma; 47.8% with SK-MEL-28 melanoma; 22.3% in the assay with SK-MEL-2 melanoma; 42.2% in the assay with EKVX NSCLC. In addition, the growth is 44% in the assay with SN12C renal; 29.3% in the assay on UO-31 renal; 54.8% with TK-10 renal; 30.4% in the assay on ACHN renal; 27.2% in the assay with CAKI-1 renal; -16.8% (active) with A498 renal. Also, the growth in the assay with CCRF-CEM leukemia was 33.4%; in the assay with MOLT-4 leukemia, 26.1%.

On to `COc1cc(Nc2c(C#N)cnn3cc(-c4cnn(CC(C)(C)O)c4)cc23)ccc1Cl`, for which the growth with HCT-15 colon was 29.9%; in the assay with HT29 colon, 54.3%; in the assay with SNB-75 CNS, 55.5%; in the assay on SNB-19 CNS it was 88.1%; in the assay with U251 CNS it was 67.2%; in the assay with PC-3 prostate, 62.4%. The growth in the assay with SK-MEL-5 melanoma was 65.3%; in the assay on UACC-62 melanoma it was 46%; in the assay on LOX IMVI melanoma, 31%; in the assay on SK-MEL-28 melanoma, 86%; in the assay on SK-MEL-2 melanoma it was 61.1%; in the assay with EKVX NSCLC, 43.4%. Moreover, the growth with SN12C renal is 23.5%; with UO-31 renal, 11.6%; in the assay on TK-10 renal it was 23.3%; in the assay with ACHN renal, 18%; in the assay with CAKI-1 renal, 9.46% (active); in the assay with A498 renal it was -24.4% (active). Also, the values for the growth in the assay on CCRF-CEM leukemia and in the assay with MOLT-4 leukemia were 32.6% and 36.7%, respectively.

Take `Oc1ccc(CSc2nnc(-c3ccc(Cl)cc3)n2-c2ccccc2)c2cccnc12`: the growth is 14.4% in the assay with HCT-15 colon; 92.7% with HT29 colon; 16.6% in the assay with SNB-75 CNS; 13.3% with SNB-19 CNS; 3.32% (active) in the assay with U251 CNS; 19.1% with PC-3 prostate. The growth was 5.67% (active) in the assay with SK-MEL-5 melanoma; 9.41% (active) in the assay on UACC-62 melanoma; 29.5% with LOX IMVI melanoma; 42.4% with SK-MEL-28 melanoma; 35.2% with SK-MEL-2 melanoma; 28.6% in the assay on EKVX NSCLC. The growth is 33.2% in the assay on SN12C renal; 0.657% (active) in the assay with UO-31 renal; 28.2% in the assay on TK-10 renal; 30.5% in the assay on ACHN renal; 48.7% in the assay with CAKI-1 renal; 50.2% in the assay with A498 renal. Besides, the results for the growth in the assay with CCRF-CEM leukemia and in the assay with MOLT-4 leukemia were 20.8% and 28.5%, respectively.

For `Fc1ccc(-c2cc3nc(C(Cl)Cl)nc(-c4ccc(F)cc4)n3n2)cc1`, the growth is 8.52% (active) in the assay with HCT-15 colon; -6.96% (active) with HT29 colon; -11.6% (active) in the assay on SNB-75 CNS; 1.89% (active) in the assay with SNB-19 CNS; -39.8% (active) with U251 CNS; 16.8% in the assay on PC-3 prostate. The growth was 76.5% in the assay with SK-MEL-5 melanoma; 44% with UACC-62 melanoma; 55.7% in the assay on LOX IMVI melanoma; -5.14% (active) with SK-MEL-28 melanoma; 108% with SK-MEL-2 melanoma; 7.26% (active) in the assay on EKVX NSCLC. The growth was 49.2% in the assay on SN12C renal; 29.3% in the assay on UO-31 renal; 13.2% in the assay on TK-10 renal; -41.1% (active) with ACHN renal; -18.3% (active) in the assay with CAKI-1 renal; -53.1% (active) in the assay with A498 renal. Moreover, the values for the growth in the assay with CCRF-CEM leukemia and in the assay on MOLT-4 leukemia were 33.1% and 12.4%, respectively.

Take `O=C(CSc1nnc(-c2ccc(Cl)cc2)n1-c1ccccc1)Nc1ccc(Br)cc1`: the growth with HCT-15 colon is 67%; in the assay with HT29 colon, 21.3%; in the assay on SNB-75 CNS, -33.7% (active); in the assay with SNB-19 CNS, 35%; in the assay on U251 CNS it was -51.8% (active); in the assay with PC-3 prostate, 13.5%. Besides, the growth was 31.2% in the assay on SK-MEL-5 melanoma; 20.2% with UACC-62 melanoma; -54.5% (active) in the assay with LOX IMVI melanoma; 33.4% with SK-MEL-28 melanoma; 80.9% in the assay with SK-MEL-2 melanoma; 24.9% in the assay with EKVX NSCLC. Moreover, the growth in the assay with SN12C renal was -42.9% (active); in the assay with UO-31 renal, -19.4% (active); with TK-10 renal, -55.7% (active); in the assay on ACHN renal it was -81.9% (active); in the assay on CAKI-1 renal, -53.6% (active); in the assay with A498 renal, -60.8% (active). Besides, the values for the growth with CCRF-CEM leukemia and in the assay with MOLT-4 leukemia were 41% and 61.1%, respectively.

For `Cn1ccnc1C(=O)/C=C/c1ccc(CNC(=O)c2ccc(F)cc2)cc1`, the growth in the assay on HCT-15 colon was 8.09% (active); in the assay with HT29 colon it was 10.2%; with SNB-75 CNS, 60.6%; with SNB-19 CNS it was 15.6%; in the assay with U251 CNS, 17.7%; with PC-3 prostate, 23.5%. Also, the growth with SK-MEL-5 melanoma was 72.8%; with UACC-62 melanoma, 43.2%; with LOX IMVI melanoma it was -1.32% (active); with SK-MEL-28 melanoma it was 80.5%; with SK-MEL-2 melanoma, 105%; in the assay with EKVX NSCLC, 53.5%. Moreover, the growth in the assay on SN12C renal is 20%; with UO-31 renal, 34.9%; in the assay on TK-10 renal, 75%; in the assay on ACHN renal it was 43.4%; in the assay with CAKI-1 renal it was 48%; in the assay on A498 renal it was 63.7%. For the same compound, the growth in the assay with CCRF-CEM leukemia is 12.8%; in the assay on MOLT-4 leukemia, 9.84% (active).
